From PubChem BioAssay AID360 (National Center for Advancing Translational Sciences (NCATS), 2006)
About 550 (1.1%) of roughly 48,000 compounds were called active. Inconclusive results (about 4%) are left out. No stated cut-off is given here; in the data, active means potency below about 15 µM; inconclusive means mostly about 16 µM to 33 µM; inactive means weaker than that. The sample as a whole holds a higher share of actives than the screen did.
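Further: the screen sought inhibitors.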
Potency means the concentration at half of the fitted maximal effect.

These compounds were tested against Lysosomal acid glucosylceramidase (Homo sapiens) (UniProt P04062) (assay: Glucocerebrosidase). Conditions: purified enzyme, resorufin glucoside fluorescence (screen aimed at inhibitors), 20 min.
Sequence of Lysosomal acid glucosylceramidase (Homo sapiens) (P04062 whole entry, looked up): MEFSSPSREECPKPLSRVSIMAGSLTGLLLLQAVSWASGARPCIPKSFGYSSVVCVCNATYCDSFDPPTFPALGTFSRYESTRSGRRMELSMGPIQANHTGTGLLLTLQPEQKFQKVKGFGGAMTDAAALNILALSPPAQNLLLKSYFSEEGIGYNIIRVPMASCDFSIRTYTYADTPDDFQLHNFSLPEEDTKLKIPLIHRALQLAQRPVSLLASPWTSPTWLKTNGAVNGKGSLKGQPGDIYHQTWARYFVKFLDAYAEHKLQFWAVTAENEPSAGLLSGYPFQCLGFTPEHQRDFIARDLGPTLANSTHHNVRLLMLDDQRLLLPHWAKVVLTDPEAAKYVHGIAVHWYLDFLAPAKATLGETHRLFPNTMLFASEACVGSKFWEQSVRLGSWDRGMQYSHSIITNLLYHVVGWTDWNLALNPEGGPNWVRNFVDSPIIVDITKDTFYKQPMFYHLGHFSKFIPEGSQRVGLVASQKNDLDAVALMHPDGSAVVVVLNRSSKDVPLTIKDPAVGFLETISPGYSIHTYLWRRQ
From the text: NCGC Assay Overview: Beta-glucocerebrosidase catalyzes the hydrolysis of beta-glucocerebroside to glucose and ceramide. The inherited deficiency of beta-glucocerebrosidase results in Gaucher disease, which is characterized by a wide variety of symptoms including hepatosplenomegaly, anemia, thrombocytopenia, bony lesions and bone marrow infiltration with characteristic storage cells, known as Gaucher cells. There are also forms of the disorder affecting the central nervous system. Patients with the same genotypes can manifest with diverse clinical presentations and it is believed that improper folding and trafficking of beta-glucocerbrosidase may contribute to the phenotypes observed. Low molecular weight molecules, acting as chaperones, may potentially restore trafficking of misfolded beta-glucocerebrosidase from the endoplasmic reticulum to the lysosomes, thereby enhancing functional lysosomal beta-glucocerebrosidase activity. Using normal beta-glucocerebrosidase, an assay was developed to screen for small molecule inhibitors that could potentially act as molecular chaperones on the mutant forms [developed with NIH investigator Dr. Ellen Sidransky's laboratory]. Two pro-fluorescent substrates were chosen for two screens against a small molecule library. One beta-glucocerebrosidase assay used Resorufin beta-D-Glucopyranoside (Marker Gene Technology Inc.), generating a red fluorescent product. The second assay used Fluorescein di-beta-D-Glucopyranoside, generating a blue fluorescent product. […] The IC50 values of Conduritol B Epoxide, a known glucocerebrosidase inhibitor, were determined to be 87.5 uM and 117 uM, respectively. The use of two difference pro-fluorescent substrates in the screens helped to eliminate false positives. All compounds were screened in a titration series resulting in AC50s (e.g., IC50s or EC50s).
NCGC Assay Protocol Summary: Both enzyme and substrate were diluted in buffer composed of 50mM citric acid/KH2PO4, 10mM sodium taurocholate and 0.01% tween-20 at pH 5.9. The final concentration of the enzyme was 0.2 nM in both assays. The compound library was titrated in 7 to 15 concentrations for the primary screens with a final concentration ranging from 0.6 nM to 50 uM. This particular assay protocol is for the "red" substrate, and it was performed in 1536-well plate format as follows: Red fluorescence substrate assay: 2 uL enzyme 23 nL compound 1 uL substrate (final concentration of 30 uM) Incubate at room temperature (RT) for 20 minutes Read the plate in Viewlux plate reader (Ex=548(7) and Em=600(10)).
For `COc1ccc(C(c2nnnn2Cc2cccs2)N2CCN(c3ccccc3)CC2)cc1OC` (centres undefined), the Potency was > 76.9 µM (inactive). With `Cc1cc(C)cc(N(C(C)C(=O)Nc2c(C)n(C)n(-c3ccccc3)c2=O)S(C)(=O)=O)c1` (centres undefined) the Potency was > 76.9 µM (inactive). In the case of `CCOc1nc(-c2ccc(OC)cc2)ccc1-c1noc(-c2cc(OC)c(OC)c(OC)c2)n1`, the Potency was 6.96 µM (active). For `CCCc1nnc(NC(=O)CN2C(=O)c3ccccc3S2(=O)=O)s1`, the Potency was > 76.9 µM (inactive). In the case of `CCn1c(SCC(=O)c2ccc(Cl)s2)nnc1-c1cccs1`, the Potency was > 76.9 µM (inactive). In the case of `Cc1ccc(S(=O)(=O)N2CCOCC2)cc1C(=O)NCc1ccc(F)cc1`, the Potency was > 76.9 µM (inactive). With `Cc1cc(N2CCCC2)n2nc(C)c(-c3ccccc3)c2n1` the Potency was 7.9 µM (active). For `COc1ccc(S(=O)(=O)N2CCCC2)c(C)c1C`, the Potency was > 76.9 µM (inactive). In the case of `COC(=O)c1ccccc1NC(=O)CSc1ccccn1`, the Potency was > 76.9 µM (inactive). `O=C(C1CCC(C(=O)N2CCCC2)CC1)N1CCCC1` (centres undefined) was tested, and the Potency was > 76.9 µM (inactive). For `O=C(Cn1c(-c2ccccn2)nc2ccccc21)NCCN1CCOCC1`, the Potency was > 76.9 µM (inactive). For `Cn1c(CN2CCOCC2)nc2cc(NC(=O)c3ccc(Cl)cc3)ccc21`, the Potency was 52.2 µM (inactive). For `CC(C)(C)c1nc(NCC2CCCO2)c2nnn(Cc3ccccc3)c2n1` (centres undefined), the Potency was > 76.9 µM (inactive). With `COc1ccc(OC)c(NC(=O)CSc2nc3cccnc3n2C)c1` the Potency was > 76.9 µM (inactive). In the case of `CCc1nnc(NC(=O)C2CCCN2S(=O)(=O)c2ccccc2)s1` (centres undefined), the Potency was > 76.9 µM (inactive). In the case of `CC(NC(=O)c1cc(-c2ccccc2)on1)c1ccccc1` (centres undefined), the Potency was > 76.9 µM (inactive). `Cc1ccc2c(NC(=O)C3CC3)cccc2n1` was tested, and the Potency was > 76.9 µM (inactive). With `Cc1ccc(C(=O)CSc2nnc(Cn3nnc4ccccc43)n2C)cc1` the Potency was > 76.9 µM (inactive). For `O=C(O)c1ccc(-n2cccc2)cc1O`, the Potency was > 76.9 µM (inactive). With `Cc1ccc(CNC(=O)CCCNC(=O)c2ccc(Cl)cc2)n1C` the Potency was > 76.9 µM (inactive). With `COc1ccc(CC(=O)Nc2ccc3c(c2)CCC3)cc1S(=O)(=O)N1CCOCC1` the Potency was > 76.9 µM (inactive). For `C/C(O)=C\c1nc(=O)c2c(C)cc(C)nc2n1-c1ccccc1`, the Potency was > 76.9 µM (inactive). For `CCN(CC)CCN1C(=O)C(=O)/C(=C(/O)c2ccc(OC)c(OC)c2)C1c1ccccn1` (centres undefined), the Potency was > 76.9 µM (inactive). In the case of `O=C(NCCCNC(=O)NC1CCCCC1)NC1CCCCC1`, the Potency was > 76.9 µM (inactive).
